Source: PubChem BioAssay (National Center for Advancing Translational Sciences (NCATS))
LmPK inhibitor: LmPK (Leishmania mexicana) enzyme inhibition. Potency, µM (top dose mostly 57.5 µM), most hits filed as inhibitors. Q27686. 0.37% of 290,000 active. purified LmPK, Kinase-Glo ATP luminescence, 1 h
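Screened at intermediate enzyme activity to detect both inhibitors and activators: LmPK at 0.1 nM, with a 0.5 nM enzyme column as activation reference. PEP 0.5 mM, ADP 0.1 mM; ATP detected by luminescence after 1 h.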
Shiga toxin inh: blocks Shiga toxin action in Vero cells. Vero cells, Shiga toxin protein synthesis inhibition reporter. AID 2315. 9.2% of 290,000 active. inhibition, % at 38.7 µM; in the data active = inhibition mostly above about 28%, no sharp cut-off; inactive = mostly below about 43%
NS1 function inh: inhibitors of influenza NS1 protein function. 0.4% of 270,000 active. Potency, µM (highest dose often 46.1 µM); calls by dose curve; also: actives are rising curves; nearly all actives have a fitted effect of over 50% in size
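Compounds were scored for reversing the slow growth caused by influenza A NS1 in S. cerevisiae, measured by optical density at 600 nm. Assay medium contained 2% galactose at pH 6.0; NS1-free yeast of the same strain were the positive control.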
Giardia FBPA inh: inhibitors of Giardia lamblia fructose-1,6-bisphosphate aldolase | A8B2U2 | purified Giardia FBPA | Potency, µM (highest dose often 59.6 µM), actives largely listed as inhibitors | 0.71% of 290,000 active; also: nearly all actives have a fitted effect of over 55% in size
Target sequence (A8B2U2 whole entry, looked up): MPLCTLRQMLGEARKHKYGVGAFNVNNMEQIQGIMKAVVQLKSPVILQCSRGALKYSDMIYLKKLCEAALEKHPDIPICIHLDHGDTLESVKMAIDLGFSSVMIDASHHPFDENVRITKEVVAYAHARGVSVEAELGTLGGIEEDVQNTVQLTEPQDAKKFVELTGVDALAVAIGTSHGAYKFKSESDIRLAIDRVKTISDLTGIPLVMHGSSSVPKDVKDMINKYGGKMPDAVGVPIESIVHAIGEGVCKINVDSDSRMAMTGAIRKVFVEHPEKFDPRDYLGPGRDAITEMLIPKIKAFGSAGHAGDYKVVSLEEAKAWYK
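40 nM FBPA preincubated 10 min at RT with compound (up to 57.5 uM final), then substrate plus GAPDH/TPI/NAD/arsenate coupling and diaphorase/resazurin added. Fluorescence read after 20 min at RT, 525/598 nm.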
CHX counter: affects cycloheximide protein synthesis inhibition readout, counter-screen | cell reporter, cycloheximide protein synthesis inhibition counterscreen | max response, % | 12% of 300,000 active; in the data active = max response mostly above about 13%, no sharp cut-off; inactive = mostly below about 14%; also: read at 38.3 µM for the half of the compounds with a filed dose
Numbers stand for hits. A selection: hits, their analogues and other compounds. The true share with any hit is near 14%. Unless noted, calls follow the shape of the dose curve; as a rule, active = well fitted curve in the direction sought with a large enough effect; inconclusive = small, poorly fitted or top-dose-only effect, or another doubt; inactive = no such curve, though single readings can be large; an effect the other way counts as inactive or inconclusive.

Results for COc1ccccc1Oc1ccc(N/C=C/C(=O)c2ccco2)cc1 ?
LmPK inhibitor: inactive; Shiga toxin inh: 100; NS1 function inh: inactive; Giardia FBPA inh: inactive; CHX counter: 50

How did O=C(/C=C\c1ccco1)Oc1cccc2cccnc12 do in these assays?
LmPK inhibitor: inactive; Shiga toxin inh: inactive; Giardia FBPA inh: inconclusive; CHX counter: 23.1

How did CCOC(=O)c1ccc(N=c2scc(C)n2CC)cc1 do in these assays?
LmPK inhibitor: inactive; Shiga toxin inh: 80; Giardia FBPA inh: inactive; CHX counter: 40

What do the screens show for `Cc1c(S(=O)(=O)c2ccccn2)c(N)n(Cc2cccc(Cl)c2)c1C`?
LmPK inhibitor: inactive; Shiga toxin inh: inactive; NS1 function inh: inactive; Giardia FBPA inh: inactive; CHX counter: inactive

How did CCN(CC)c1ccc(/C=C2\C(=O)NC(=S)N(C)C2=O)o1 do in these assays?
LmPK inhibitor: inactive; Shiga toxin inh: 110.3; NS1 function inh: inactive; Giardia FBPA inh: inactive; CHX counter: 44.8

Results for O=C(N=C1c2ccccc2CN1c1ccc(F)cc1)c1ccc(Cl)nc1 ?
LmPK inhibitor: inactive; Shiga toxin inh: inactive; NS1 function inh: inactive; Giardia FBPA inh: inactive; CHX counter: 24

How did CC[C@H](C)[C@H](NC(=O)[C@H](C)NC(=O)[C@H](CC(N)=O)NC(=O)[C@H](CCCCN)NC(=O)[C@H](Cc1ccccc1)NC(=O)[C@H](CC(C)C)NC(=O)[C@@H](NC(=O)[C@@H](NC(=O)[C@H](CC(C)C)NC(=O)[C@@H]1CCCN1C(=O)[C@@H](NC(=O)[C@H](CCC(N)=O)NC(=O)[C@H](CO)NC(=O)[C@H](CCCCN)NC(=O)[C@H](CCC(=O)O)NC(=O)[C@H](CO)NC(=O)[C@@H](NC(=O)[C@H](CCSC)NC(=O)[C@H](Cc1ccccc1)NC(=O)CNC(=O)CNC(=O)[C@@H](N)Cc1ccc(O)cc1)[C@@H](C)O)[C@@H](C)O)C(C)C)[C@@H](C)O)C(=O)N[C@H](C(=O)N[C@@H](CCCCN)C(=O)N[C@@H](CC(N)=O)C(=O)N[C@@H](C)C(=O)N[C@@H](Cc1ccc(O)cc1)C(=O)N[C@@H](CCCCN)C(=O)N[C@@H](CCCCN)C(=O)NCC(=O)N[C@@H](CCC(=O)O)C(=O)O)[C@@H](C)CC do in these assays?
Shiga toxin inh: inactive; Giardia FBPA inh: inactive; CHX counter: inactive

What do the screens show for `O=C(c1cc(-c2ccc(Cl)c(Cl)c2)on1)N1CCN(c2ccccc2)CC1`?
LmPK inhibitor: inactive; Shiga toxin inh: inactive; NS1 function inh: inactive; Giardia FBPA inh: inactive; CHX counter: inactive

Results for CCCc1cc(C(=O)Nc2nccs2)cs1 ?
LmPK inhibitor: inactive; Shiga toxin inh: 60.0; NS1 function inh: inactive; Giardia FBPA inh: inactive; CHX counter: 57.2

What do the screens show for `O=S(=O)(NCC(c1cccnc1)N1CCN(Cc2ccccc2)CC1)c1cc(F)ccc1F` (stereo unspecified)?
LmPK inhibitor: inactive; Shiga toxin inh: inactive; NS1 function inh: inactive; CHX counter: inactive

How did CCOC(=O)c1c(S(=O)(=O)Nc2ccccn2)c(C)n(C)c1C do in these assays?
LmPK inhibitor: inactive; Shiga toxin inh: inactive; NS1 function inh: inactive; Giardia FBPA inh: inactive; CHX counter: inactive

What do the screens show for `Cc1ccc(/C=N/NC(=O)CNC(=O)c2cccs2)o1`?
LmPK inhibitor: inactive; Shiga toxin inh: inactive; Giardia FBPA inh: inactive; CHX counter: inactive

Results for CN(C)c1ccc(NC(=O)/C=C/c2ccccc2Cl)cc1 ?
LmPK inhibitor: inactive; Shiga toxin inh: 80.1; NS1 function inh: inactive; Giardia FBPA inh: inactive; CHX counter: 31.8

Results for CC(C)(C)c1ccc(OCc2ccc(C(=O)NCc3cccnc3)o2)cc1 ?
LmPK inhibitor: inactive; Shiga toxin inh: 176; NS1 function inh: inactive; Giardia FBPA inh: inactive; CHX counter: 45

What do the screens show for `COc1cccc(-c2nc3ccc([N+](=O)[O-])cc3o2)c1`?
LmPK inhibitor: inconclusive; Shiga toxin inh: 29; Giardia FBPA inh: inactive; CHX counter: inactive

What do the screens show for `CCN(CC)CCNC(=O)c1ccc(NC(=O)Cc2cccc3ccccc23)cc1`?
LmPK inhibitor: inactive; Shiga toxin inh: inactive; NS1 function inh: inactive; Giardia FBPA inh: inactive; CHX counter: inactive

Results for C/C(Cn1nnc([N+](=O)[O-])n1)=N\NC(=O)c1ccccc1Cl ?
LmPK inhibitor: inactive; Shiga toxin inh: inactive; NS1 function inh: inconclusive; Giardia FBPA inh: inconclusive; CHX counter: 22.3

What do the screens show for `CCOc1cccc2cc(-c3csc(NC(=O)CCC(=O)NCCCN4CCC(C)CC4)n3)c(=O)oc12`?
LmPK inhibitor: inactive; Shiga toxin inh: 83; Giardia FBPA inh: inactive; CHX counter: 41

Results for O=c1c(Cl)c(N2CCCCC2)cnn1-c1nc2ccccc2[nH]1 ?
LmPK inhibitor: 14.1µM; Shiga toxin inh: inactive; NS1 function inh: inactive; Giardia FBPA inh: inactive; CHX counter: 19.8

Results for O=C(COc1ccc(C(=S)N2CCCC2)cc1)Nc1ccc(F)cc1 ?
LmPK inhibitor: inactive; Shiga toxin inh: inactive; NS1 function inh: inactive; Giardia FBPA inh: inactive; CHX counter: inactive

How did O=C(N=Nc1c(O)[nH]c2ccccc12)c1cccc(S(=O)(=O)N2CCCCC2)c1 do in these assays?
LmPK inhibitor: inactive; Shiga toxin inh: 63; NS1 function inh: inconclusive; Giardia FBPA inh: inactive; CHX counter: 12

Results for O=C(O)/C=C/c1coc2ccccc2c1=O ?
LmPK inhibitor: inactive; Shiga toxin inh: inactive; NS1 function inh: inactive; Giardia FBPA inh: inactive; CHX counter: 33.4

Results for COC(=O)c1c(NC(=O)CCCOc2ccc(C(C)(C)C)cc2)sc2c1C(C(=O)OC)CC2 (stereo unspecified) ?
Shiga toxin inh: inactive; CHX counter: inactive

How did Cc1ccc(C(=O)CC(=O)c2ccc(C)cc2O)cc1 do in these assays?
LmPK inhibitor: inactive; Shiga toxin inh: 87; NS1 function inh: inactive; Giardia FBPA inh: inactive; CHX counter: 39

How did CC(=O)c1cccc(N2C(=NC(=O)CCc3ccccc3)SC3CS(=O)(=O)CC32)c1 (stereo unspecified) do in these assays?
LmPK inhibitor: inactive; Shiga toxin inh: inactive; NS1 function inh: inactive; Giardia FBPA inh: inactive; CHX counter: inactive

How did COc1cccc(/C=N/NC(=O)c2ccc([N+](=O)[O-])cc2Cl)c1O do in these assays?
LmPK inhibitor: inactive; Shiga toxin inh: inactive; NS1 function inh: inactive; Giardia FBPA inh: inactive; CHX counter: 17

How did O=C(CSc1nccc(-c2cccs2)n1)Nc1cccc(Cl)c1Cl do in these assays?
LmPK inhibitor: inactive; Shiga toxin inh: inactive; NS1 function inh: inactive; Giardia FBPA inh: inactive; CHX counter: inactive

Results for COP(=O)(OC)C(NC(=O)/C=C/c1ccccc1)C(Cl)(Cl)Cl (stereo unspecified) ?
LmPK inhibitor: inactive; Shiga toxin inh: 55; Giardia FBPA inh: inactive; CHX counter: inactive

How did CCn1nnnc1SCC(=O)Nc1ccc(OC)cc1 do in these assays?
LmPK inhibitor: inactive; Shiga toxin inh: 34; NS1 function inh: inactive; Giardia FBPA inh: inactive; CHX counter: inactive

Results for COc1ccc(OC)c(/C=N/N(C)c2ccccc2)c1 ?
LmPK inhibitor: inactive; Shiga toxin inh: inactive; NS1 function inh: inactive; Giardia FBPA inh: inactive; CHX counter: 36

How did O=C(CCS(=O)(=O)c1ccccc1Cl)NCCC1=CCCCC1 do in these assays?
LmPK inhibitor: inactive; Shiga toxin inh: 61; NS1 function inh: inactive; CHX counter: 35

Results for CN(C)/C=N/c1ncc(-c2ncc(C(F)(F)F)cc2Cl)cn1 ?
LmPK inhibitor: inactive; Shiga toxin inh: inactive; NS1 function inh: inactive; Giardia FBPA inh: inactive; CHX counter: inactive

Results for COc1cccc(CNS(=O)(=O)c2cc(-c3cc(C)no3)ccc2C(C)C)c1 ?
LmPK inhibitor: inactive; Shiga toxin inh: inactive; NS1 function inh: inactive; Giardia FBPA inh: inactive; CHX counter: inactive

What do the screens show for `COc1cc(SC)ccc1C(=O)Nc1nccs1`?
LmPK inhibitor: inactive; Shiga toxin inh: active; NS1 function inh: inactive; Giardia FBPA inh: inactive; CHX counter: 28

How did OCCCNC(=S)Nc1ccc(Br)cc1Cl do in these assays?
LmPK inhibitor: inactive; Shiga toxin inh: 34; NS1 function inh: inactive; Giardia FBPA inh: inactive; CHX counter: 21

What do the screens show for `Cc1ccccc1Cn1nc(C)c(NC(=O)/C=C/c2cnn(C)c2C)c1C`?
LmPK inhibitor: inactive; Shiga toxin inh: inactive; NS1 function inh: inactive; Giardia FBPA inh: inactive; CHX counter: inactive

How did COc1ccccc1OCCCn1cc(C=O)c2ccccc21 do in these assays?
LmPK inhibitor: inactive; Shiga toxin inh: inactive; NS1 function inh: inactive; Giardia FBPA inh: inconclusive; CHX counter: inactive
